{"source": "PubChem BioAssay AID1345082", "about": "(National Center for Advancing Translational Sciences (NCATS), 2018)", "note": "About 4,000 (4.3%) of roughly 94,000 compounds were called active. Inconclusive results (about 29%) are left out. Only a selection was taken, and actives are over-represented in it overall. Unmarked numbers belong to inactive results. The call rests on the fitted dose curve; in most records, active means well fitted inhibition curve with a large enough effect; inconclusive means small, poorly fitted or top-dose-only effect; inactive means no such curve, though single readings can be large or run the other way. On the % scale 0 is the no-effect control and ±100 the full control effect; potency means the concentration at half of the fitted maximal effect.", "data": [{"assay": "Cytotoxic Profiling in NIH 3T3 Cell Line of Diverse Libraries Using Quantitative High-Throughput Screening; further: nearly all actives have a fitted effect of over 55% in size", "details": "NIH 3T3 viability, CellTiter-Glo ATP luminescence, 48-72 h; series mostly up to 96.7 µM; activity change, negative = cytotoxicity: at the top concentration", "excerpt": "Cell-based phenotypic screening is a commonly used approach to discover biological pathways, novel drug targets, chemical probes and high-quality hit-to-lead molecules. Many hits identified from high-throughput screening campaign are ruled out through a series of follow-up potency, selectivity/specificity, and cytotoxicity assays. Prioritization of molecules with little or no cytotoxicity for a more in-depth downstream evaluation influence the future direction of projects, so cytotoxicity profiling of the screening libraries at early stage is essential for increasing the likelihood of candidate success. In this study, we analyzed results from a cell-based cytotoxicity screening campaign, comprising nearly 10,000 compounds in NCATS annotated libraries, and over 100,000 compounds in a diversity library, evaluated in four normal cell lines (HEK 293, NIH 3T3, CRL-7250 and HaCat) and a cancer cell line (KB 3-1, a HeLa subline) with overall screening outcomes, hit rates, pan-activity and selectivity. For the annotated library, we also examined the primary targets and mechanistic pathways regularly associated with cell death. To our knowledge, this is the first study to use high-throughput screening to profile large libraries for cytotoxicity assessment in both normal and cancer cell lines. In summary, the results generated here constitutes a valuable resource for the scientific community and provides insight on identifying cytotoxic compounds with particular mechanisms of action, and prioritizing compounds with suitable cytotoxicity profile for further evaluation.\nNIH 3T3 cells were seeded into white 1536-well plates using a Multidrop Combi peristaltic dispenser (ThermoFisher, Waltham, MA) at a density of 400 cells/well in 5 uL of medium respectively. A pintool (Kalypsys) was used to transfer 23 nL of compound solution to the 1536-well assay plates. After 48 or 72 hr incubation at 37 degree Celsius, 5% CO2 and 95% humidity, 2.5 uL of CellTiter-Glo (Promega) was dispensed into each well using a dispenser (Aspect Automation, St. Paul, MN) with solenoid valves (Lee Valves, Westbrook CT). Plates were left at room temperature for 10 min before imaging the ATP-coupled luminescence using a ViewLux microplate imager (PerkinElmer, Waltham, MA).", "values": [{"smiles": "CCN1CCN(C(=O)C2CCCCN2Cc2ccc(-c3cc(F)ccc3OC)cc2)CC1", "note": "(stereo not drawn)", "Potency": "35.5 µM (active)"}, {"smiles": "O=C(NCc1ccc(F)cc1F)c1nnn2c1COC(c1ccc(Br)cc1)C2", "note": "(stereo not drawn)", "activity change, negative = cytotoxicity": "-20.1%"}, {"smiles": "COc1cccc(-c2ccc(CN3CCCC(NC(=O)NC4CCCC4)C3)cc2)c1", "note": "(stereo not drawn)", "activity change, negative = cytotoxicity": "-37.7%"}, {"smiles": "CCc1cc(=O)n(CC(=O)Nc2ccccc2F)c(-c2cccc(F)c2)n1", "activity change, negative = cytotoxicity": "-11.4%"}, {"smiles": "CCOC(=O)C1=CN(CC(=O)NCCc2ccc(Cl)cc2)S(=O)(=O)N=C1C", "outcome": "inactive"}, {"smiles": "Cc1ccc(-c2cccc(CN3CCCC3C(=O)NCc3ccc(C(F)(F)F)cc3)c2)cc1Cl", "note": "(stereo not drawn)", "Potency": "31.6 µM (active)"}, {"smiles": "O=C(CSc1ccncc1)N1CCCC(O)(CN2CCCC2)C1", "note": "(stereo not drawn)", "activity change, negative = cytotoxicity": "1.99%"}, {"smiles": "CC1=C[C@@H](CNC(=O)CC2(CC(=O)O)CCCC2)[C@H](C(C)C)C[C@H]1Cc1nc2c(C)cccc2[nH]1", "activity change, negative = cytotoxicity": "-4.68%"}, {"smiles": "C[C@]1(CO)[C@H]2Cc3sc(NC(=O)C4CCC4)nc3[C@@H](CC(=O)N3CCCCC3)[C@]2(C)CC[C@H]1O", "activity change, negative = cytotoxicity": "-20.3%"}, {"smiles": "Cc1oc(-c2cccs2)nc1CN1CCOC(Cc2ccccc2)C1", "note": "(stereo not drawn)", "activity change, negative = cytotoxicity": "-23.1%"}, {"smiles": "CC(C)Cc1ccc(CN2CCC3(CC2)Cc2ccccc2CNC3=O)cc1", "Potency": "25.1 µM (active)"}, {"smiles": "O=C(NCCc1ccccc1)c1ccc2c(c1)OCCN(CCC(F)(F)F)C2", "activity change, negative = cytotoxicity": "-8.88% [at 138 µM]"}, {"smiles": "Cc1cc(C(=O)N2CCn3nc(C(=O)Nc4ccccc4)cc3C2)cc(=O)[nH]1", "outcome": "inactive"}, {"smiles": "O=C(C1CCOC1)N1CCC(N(Cc2ccccc2)C2CCOCC2)CC1", "note": "(stereo not drawn)", "activity change, negative = cytotoxicity": "-1.09%"}, {"smiles": "COc1cc2c(cc1OC)C(CNC(=O)c1ccc(Cl)cc1)N(C(=O)Nc1ccccc1)CC2", "note": "(stereo not drawn)", "activity change, negative = cytotoxicity": "-27%"}, {"smiles": "COc1ccc(NC(=O)[C@@H]2C[C@@H](c3ccc(F)cc3)N(CCOc3ccccc3)C2)cn1", "Potency": "44.7 µM (active)"}, {"smiles": "Cc1noc(C)c1-c1cc2cc(CNC3CCOCC3)oc2c(NC2CCN(C)CC2)n1", "Potency": "39.8 µM (active)"}, {"smiles": "CN(CCc1ccccn1)[C@H]1[C@@H]2OC[C@@H](O2)[C@@H](NC(=O)Nc2ccc(F)cc2)[C@@H]1O", "activity change, negative = cytotoxicity": "-19.5% [at 174 µM]"}, {"smiles": "Cc1cn2nc(C(=O)Nc3ccc(F)cc3F)cc2c(N(C)Cc2ccccc2)n1", "activity change, negative = cytotoxicity": "-25.5%"}, {"smiles": "O=C(NC[C@H]1O[C@H](Cc2cc(-c3ccccc3)on2)CC[C@@H]1O)C1CCC1", "activity change, negative = cytotoxicity": "-24.2% [at 174 µM]"}, {"smiles": "O=C(NCC(F)F)[C@@H]1CCCN1c1nccc(Nc2ccccc2Cl)n1", "activity change, negative = cytotoxicity": "-20.9%"}, {"smiles": "CC(C)c1nc(CCn2cc(-c3cncnc3)nn2)cs1", "activity change, negative = cytotoxicity": "-10.5%"}, {"smiles": "CS(=O)(=O)c1ccc(CN2CCOC(c3cccnc3)C2)cc1", "note": "(stereo not drawn)", "activity change, negative = cytotoxicity": "1.91%"}, {"smiles": "COc1ccc(CNC(=O)CC[C@@H]2CNC(=O)[C@@H]3C[C@H](NC(=O)NC(C)C)CN23)cc1", "outcome": "inactive [at 174 µM]"}, {"smiles": "O=C(NCC1CCOCC1)Nc1cccc(Cl)c1", "activity change, negative = cytotoxicity": "-7.43%"}, {"smiles": "CC(=O)N1CC2(CCN(Cc3ncc[nH]3)CC2)CC1C(=O)O", "note": "(stereo not drawn)", "activity change, negative = cytotoxicity": "0.833%"}, {"smiles": "O=C1NCCN(Cc2ccccc2)C1CC(=O)N1CCN(c2ccccc2)CC1", "note": "(stereo not drawn)", "activity change, negative = cytotoxicity": "-1.32%"}, {"smiles": "CN(C(=O)c1ccccc1)C1CCc2ccccc21", "note": "(stereo not drawn)", "activity change, negative = cytotoxicity": "-22.7% [at 138 µM]"}, {"smiles": "COc1ccc(C(=O)N2CCCC(C(=O)N3CCCC(c4nc5ccncc5[nH]4)C3)C2)cc1", "note": "(stereo not drawn)", "activity change, negative = cytotoxicity": "-24%"}, {"smiles": "CC(C)CN1CCOC[C@H](Oc2ccc(S(C)(=O)=O)cc2)C1", "activity change, negative = cytotoxicity": "-3.34% [at 138 µM]"}, {"smiles": "O=C(NCc1cccnc1)c1nc(-c2ccc(Cl)nc2)c2cnccn12", "activity change, negative = cytotoxicity": "-19.1%"}, {"smiles": "CC1(C)[C@H](Cc2cc(CC3CCCCC3)on2)C[C@@H]1NC(=O)C1CCC1", "Potency": "39.8 µM (active)"}, {"smiles": "CCCn1ncc(C(=O)NCC2(O)CCCNC2)c1C", "note": "(stereo not drawn)", "activity change, negative = cytotoxicity": "3.08%"}, {"smiles": "OC[C@@H]1O[C@H](CNC2CCOCC2)[C@H](N2CCCC2)[C@@H]1O", "outcome": "inactive [at 138 µM]"}, {"smiles": "O=C([C@@H]1C[C@H](Oc2ccccc2)CN1S(=O)(=O)c1cccnc1)N1CCCC1", "activity change, negative = cytotoxicity": "-4.44%"}, {"smiles": "COc1ccccc1-n1c(=O)c(C(=O)N2CCN([S+](=O)([O-])c3cccs3)CC2)nc2cccnc21", "activity change, negative = cytotoxicity": "4.07%"}, {"smiles": "COc1cccc(NC(=O)c2cnc3n[nH]c(-c4ccc(OC)cc4C)c3n2)c1", "Potency": "50.1 µM (active)"}, {"smiles": "Cn1cnc(S(=O)(=O)N[C@H]2CCN(C(=O)c3ccco3)[C@H](C(=O)N[C@@H](Cc3cccs3)C(N)=O)C2)c1", "activity change, negative = cytotoxicity": "-17.1%"}, {"smiles": "CC1=C[C@@H](CNCC(C)C)[C@H](C(C)C)C[C@H]1Cc1nc2c(C)cccc2[nH]1", "Potency": "39.8 µM (active)"}, {"smiles": "c1ccc(-c2noc(-c3ccccc3OC3CCNC3)n2)cc1", "note": "(stereo not drawn)", "Potency": "12.6 µM (active)"}, {"smiles": "Cc1c(C(=O)N2C[C@@H](CN(C)C)C[C@H](CO)C2)n(C)c2c(C)cccc12", "activity change, negative = cytotoxicity": "-19.7%"}, {"smiles": "CC(=O)N1CCN(c2cc(-c3noc([C@@H]4CCCN4C4CCC4)n3)ccn2)CC1", "activity change, negative = cytotoxicity": "-7.66% [at 138 µM]"}, {"smiles": "Oc1ccccc1CN1CCOC[C@H]1c1ncc(-c2ccc(C(F)(F)F)cc2)[nH]1", "Potency": "50.1 µM (active)"}, {"smiles": "Cc1noc(C)c1CC(=O)NCC12CCC=C1N(Cc1ccccc1)C(=O)CC2", "note": "(stereo not drawn)", "activity change, negative = cytotoxicity": "-15%"}, {"smiles": "COCC(=O)Nc1nc2c(s1)C[C@@H]1[C@](C)(CO)[C@H](O)CC[C@@]1(C)[C@@H]2CC(=O)NCCN1CCOCC1", "activity change, negative = cytotoxicity": "-5.42%"}, {"smiles": "Cc1ccc(CN2C[C@@H](CO)[C@H](c3nc(C)no3)C2)nc1", "activity change, negative = cytotoxicity": "-11.2%"}, {"smiles": "COc1ccccc1C(=O)NCc1ccnc2[nH]ccc12", "activity change, negative = cytotoxicity": "-20.2% [at 138 µM]"}, {"smiles": "CCOc1ccc(-c2noc(-c3ncn4c3COC(c3ccc(OC)cc3)C4)n2)cc1", "note": "(stereo not drawn)", "outcome": "inactive"}]}]}
